Source: PubChem BioAssay (National Center for Advancing Translational Sciences (NCATS))
Most compounds without a hit are left out; they make up all but 21% or so of the library.
Pf growth 48h: P. falciparum growth inhibition at 48 hours (one generation) | AID 504832 | P. falciparum luciferase growth in erythrocytes, 48 h | Potency, µM (top dose mostly 28.7 µM), usual class: inhibitors | actives 5.9% (n = 310,000)
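First compound was added to culture medium, then infected red cells at 0.1% parasitemia and 2% hematocrit (final). After incubation at 37 C under 5% CO2, luciferase detection reagent was dispensed and light output recorded.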
Shiga inhibitor: Shiga toxin inhibition. AID 2315. actives 9.2% (n = 290,000). inhibition, % at 38.7 µM. Vero cells, Shiga toxin protein synthesis inhibition reporter; in the data active means inhibition mostly above about 28%, no sharp cut-off; inactive means mostly below about 43%
Pf growth 96h: inhibits malaria parasite growth, 96 h; P. falciparum luciferase reporter growth, 96 h; Potency, µM (titrated, usually from 28.7 µM), actives largely listed as inhibitors; actives 6.9% (n = 320,000); AID 504834
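Cell-based qHTS: luciferase-tagged P. falciparum in erythrocytes (2% hematocrit, 0.05% parasitemia final) incubated with compounds for 96 hours, 37 C, 5% CO2; luciferase detection reagent then added and luminescence measured.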
CHX counter: counter-screen for Shiga toxin inhibitors: cycloheximide protein synthesis inhibition | cell reporter, cycloheximide protein synthesis inhibition counterscreen | max response, % | actives 12% (n = 300,000); in the data active means max response mostly above about 13%, no sharp cut-off; inactive means mostly below about 14%; further: read at 38.3 µM for the half of the compounds with a filed dose
Giardia FBPA inh: blocks Giardia fructose-bisphosphate aldolase activity; A8B2U2; purified Giardia FBPA; Potency, µM (top dose mostly 59.6 µM), most hits filed as inhibitors; actives 0.71% (n = 290,000); AID 2451; further: nearly all actives have a fitted effect of over 55% in size
Target sequence (A8B2U2 whole entry, looked up): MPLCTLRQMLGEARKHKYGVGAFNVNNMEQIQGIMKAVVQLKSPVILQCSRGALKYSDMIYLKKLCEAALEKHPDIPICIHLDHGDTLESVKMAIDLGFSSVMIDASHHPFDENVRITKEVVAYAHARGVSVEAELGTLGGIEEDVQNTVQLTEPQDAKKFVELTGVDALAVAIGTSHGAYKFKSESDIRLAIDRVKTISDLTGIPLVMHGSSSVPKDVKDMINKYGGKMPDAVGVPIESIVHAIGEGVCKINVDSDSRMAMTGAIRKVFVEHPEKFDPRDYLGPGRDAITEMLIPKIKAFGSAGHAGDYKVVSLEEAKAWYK
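40 nM FBPA preincubated 10 min at RT with compound (up to 57.5 uM final), then substrate plus GAPDH/TPI/NAD/arsenate coupling and diaphorase/resazurin added. Fluorescence read after 20 min at RT, 525/598 nm.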
NS1 inh: blocks influenza NS1 protein function; AID 2326; actives 0.4% (n = 270,000); Potency, µM (series often up to 46.1 µM); calls by dose curve; further: actives are rising curves; nearly all actives have a fitted effect of over 50% in size
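Growth recovery, yeast-based: influenza A NS1 expressed in S. cerevisiae causes slow growth, and suppressors are detected by OD600. The parent strain without NS1 is used as positive control.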
Numbers stand for hits; n = inactive; u = inconclusive; x = no result shown; [ ] = remark or other dose. Unless noted, the call rests on the fitted dose curve; in most records, active means well fitted curve in the direction sought with a large enough effect; inconclusive means small, poorly fitted or top-dose-only effect, or another doubt; inactive means no such curve, though single readings can be large; an effect the other way counts as inactive or inconclusive.

SMILES	Pf growth 48h	Shiga inhibitor	Pf growth 96h	CHX counter	Giardia FBPA inh	NS1 inh
Cc1cc(NC(=O)CSc2nc(-c3cccs3)cc(C(F)(F)F)n2)no1	u	n	1.85µM	n	n	n
COC(=O)c1ccc(COC(=O)CCNS(=O)(=O)c2ccc(C)c(C)c2)cc1	n	x	n	x	x	x
N#Cc1cccc(NCC(=O)Nc2ccc3c(c2)OCCO3)c1	n	63.4	n	27.3	n	n
CC1(C)C2CCC1(C)C(NC(=O)/C=C/c1ccccc1)C2 (centres undefined)	7.4µM	n	n	n	n	x
O=C(COC(=O)c1cc(-c2cccs2)nc2ccccc12)NCc1ccco1	n	90.4	n	29.1	n	n
CCOC(=O)c1c(C)[nH]c2cc(Br)c(O)cc12	x	65.5	x	38.1	n	n
COc1ccc(OCC(=O)N/N=C/c2ccc(N(C)C)cc2)cc1	n	n	u	26	n	x
CC(=O)N[C@@H](C(=O)O)C(C)(C)SN=O	x	x	x	x	n	x
CCc1ccc(S(=O)(=O)O)cc1	n	n	n	n	n	x
CCCN(CCC)CCCNC(=O)C1c2cc(OC)c(OC)cc2C(=O)N(C)C1c1cccs1 (centres undefined)	x	n	n	n	n	n
Cc1ccc(-c2csc3ncn(CC(=O)O)c(=O)c23)cc1C	n	n	n	n	n	n
Cc1cc(F)ccc1S(=O)(=O)Nc1ccccc1C(=O)NC1CCN(Cc2ccccc2)CC1	2.9µM	x	3.3µM	x	x	x
COc1ccc(-c2csc(NC(=O)CC(C)C)n2)cc1	n	84	n	48	n	n
COC(=O)c1ccccc1NC(=O)c1ccc(-c2ccc(Br)cc2)o1	x	n	u	n	n	n
Cn1nc(C(=O)Nc2cc(Cl)ccc2N2CCCC2)c2ccccc2c1=O	12µM	x	13µM	x	x	x
COc1cc(C)c(S(=O)(=O)n2ccc(C)n2)cc1C	x	n	15µM	n	n	n
O=C(CCCOc1cccc(Br)c1)NCCOc1ccccc1	n	n	n	n	n	n
CCCCCn1c(=O)c2ccccc2n2c(CCl)nnc12	u	n	u	33.3	n	n
S=c1nc(C2CC2)[nH]c2ccccc12	n	n	x	n	n	n
CCC1C/C(=C/c2ccco2)C(=O)/C(=C/c2ccco2)C1 (centres undefined)	n	n	9.3µM	n	n	n
O=C(Nc1ccc2c(c1)ncn2C1CCCCC1)c1ccco1	n	90.6	n[5.75 µM]	37.4	n	n
Cc1nc2ccc3nc(NC(=O)c4ccco4)sc3c2s1	x	x	x	x	x	n
O=C1OC(Nc2ccc3ncccc3c2)c2ccccc21 (centres undefined)	n	53.9	n	26.8	u	n
CCN1CCN(C(=O)CCc2nnc(CCc3ccc(OC)cc3)o2)[C@@H](C)C1=O	n	n	n	23	x	n
COc1ccc(CCNC(=O)CSc2nc(O)cc(=O)[nH]2)cc1OC	3.3µM	n	n	n	n	u
SMILES	Pf growth 48h	Shiga inhibitor	Pf growth 96h	CHX counter	Giardia FBPA inh	NS1 inh
O=C(CCC(=O)N1CCc2ccccc21)N1CCc2ccccc21	x	x	x	x	x	n
CCOC(=O)C1CCN(C(=O)c2cc3cc(Cl)ccc3[nH]2)CC1	u	49	u	23	n	n
COc1ccccc1-n1c(SC(C)C(=O)NCC2CCCO2)nc2cc(Cl)ccc2c1=O (centres undefined)	13µM	x	u	x	x	x
CCOc1ccccc1NC(=S)N1CCN(c2ccccc2F)CC1	n	n	u	n	n	n
O=C(NN1C(=O)/C(=C/c2cc([N+](=O)[O-])ccc2O)SC1=S)c1ccccc1O	n	x	n	x	x	x
CCOC(=O)C1CCN(C(=O)COC(=O)c2ccc(Br)o2)CC1	n	n	n[5.75 µM]	n	n	n
CC1(C)Cc2c(sc3c2c(=N)n(Cc2ccco2)c(=O)n3CC(=O)Nc2ccc(Cl)cc2)CO1	u	n	u	n	n	n
COc1cc(/C=N/NC(=O)c2ccc(CSc3nc4ccccc4[nH]3)cc2)ccc1O	u	n	u	n	n	x
COc1cc(S(=O)(=O)N2CCC(c3nc4ccccc4s3)CC2)ccc1S(=O)(=O)N1CC(C)CC(C)C1 (centres undefined)	u	n	n	n	n	n
Cc1cc(=O)[nH]c(SCC(=O)Nc2c(C)n(C)n(-c3ccccc3)c2=O)n1	n	x	n	x	x	x
CCOc1cccc(/C=N/N=C/c2cccc(OCC)c2O)c1O	n	n	n	n	n	n
Cc1nnc(SCC(=O)Nc2cc(C(F)(F)F)ccc2N2CCOCC2)o1	n	n	x	n	n	n
CC(=O)N(C)c1ccc(NC(=O)Cc2cccs2)cc1	n	x	n	18	n	n
C=CCNc1ncnc2c1[nH]c1ccccc12	13.1µM	n	u	10.2	n	n
CCOC(=O)c1sc2ccccc2c1OC(=O)c1ccc(C)cc1	n	n	n	n	n	n
Cc1ccc(S(=O)(=O)c2ncccc2[N+](=O)[O-])cc1	x	n	u	n	n	n
CCOC(=O)c1cc(-c2ccccc2)sc1NC(=O)C(C)Sc1nnc(C)s1 (centres undefined)	13µM	n	u	11	n	u
Cc1ccc2nc(-c3ccc(NC(=O)CCS(=O)(=O)c4ccccc4)cc3)sc2c1	n	64.9	u	47.0	n	n
Cc1ccc2c(c1)C(=C(C#N)C#N)C(=O)N2CCN1CCOCC1	n	n	n	n	3.2µM	n
C[C@H]1CCC[C@@]2(O[C@@H](CCO)C[C@@H](O)[C@@H]2O)O1	n	n	n	n	n	u
Cc1cccc(Cc2nnc(CCC(=O)N(CC3CC3)CC3CCCO3)o2)c1 (centres undefined)	n	58	u	47	n	n
Cc1nn(-c2nc3ccccc3s2)c(N)c1-c1ccccc1	n	91	x	72	n	n
N#Cc1ccc(-c2ccc(OCC(O)Cn3nnc4ccccc43)cc2)cc1 (centres undefined)	u	n	u	n	n	n
O=C1CSCN1c1ccc(Cl)c(Cl)c1	n	n	n	n	n	n
CC(NC(=O)c1cccc(OC2CCN(C3CCN(C)CC3)CC2)c1)c1ccccc1 (centres undefined)	u	n	u	n	x	n
SMILES	Pf growth 48h	Shiga inhibitor	Pf growth 96h	CHX counter	Giardia FBPA inh	NS1 inh
CCN(CC)S(=O)(=O)c1ccc(NC(=O)CCNC(=O)c2ccccc2)cc1	n[0.00184 µM]	n	u	n	n	n
COc1ccc(C2(C)NC(=O)N(CC(=O)Nc3ccc(-c4nc5ccc(C)cc5s4)cc3)C2=O)cc1 (centres undefined)	n	112	n	64	n	n
CN1CCC/C1=C1/C(=O)N(c2ccccc2)N=C1NC(=O)Nc1cccc(Cl)c1	n	n	n	n	n	n
NC(N)=NS(=O)(=O)c1ccc(NC(=S)NC(=O)c2ccc(Br)cc2)cc1	n	n	n	n	n	n
CN(C)C(=O)c1ccc(-c2cncnc2N2CCNCC2)cc1	x	x	x	x	n	x
O=c1oc2ccccc2nc1/C=C(\O)c1ccc(Br)cc1	1.9µM	39	u	27	n	n
Cc1cc(O)cc2c1C(=O)/C(=C/c1ccco1)O2	n	66	n	51	n	n
Cc1ccc2c(c1C)NC(=O)C21N2CCCC2C(C(=O)c2ccc3ccccc3c2)C12C(=O)Nc1ccccc12 (centres undefined)	9.28µM	n	9.28µM	56.4	n	n
NS(=O)(=O)c1ccc(NC(=O)COC(=O)c2ccc([N+](=O)[O-])s2)cc1	n	n	n	n	n	n
